Assay results reported in PubChem BioAssay (NCATS).
Results filed as inconclusive are left out. Values without a mark were called inactive. The call rests on the fitted dose curve; in most records, active means well fitted curve in either direction with a large enough effect (not every such curve was filed as active); inconclusive means small, poorly fitted or top-dose-only effect, or another doubt; inactive means flat fitted curve, though single readings scatter.

assay: AP1 Signaling Pathway (AID 357); conditions: ME-180 (cervical carcinoma) AP-1-bla reporter, EGF-induced, beta-lactamase ratio, 5 h; at 17.2 µM (top of the series) unless noted;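 further: ME-180 reporter cells stimulated with EGF at its EC50 level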
Summary of the method: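 A ratiometric CCF4 readout (405 nm excitation; 460 and 530 nm emission) quantified AP-1-driven beta-lactamase in ME-180 cells after 5 h with compound and EC50 EGF; AC50 values were derived for activators and inhibitors.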
On the % scale 0 is the no-effect control and ±100 the full control effect.

| Compound | activity change, negative = inhibition |
| --- | --- |
| C[N+](C)(C)CCN(Cc1cccs1)c1ccccn1 | -6.68% [at 7.69 µM] |
| CCC1SC(N)=NC1=O (stereo not given) | 2.7% |
| COC(=O)c1ccc(C2C(C(=O)c3cc4ccccc4o3)=C(O)C(=O)N2CCCN(C)C)cc1 (stereo not given) | -0.991% |
| COC(=O)c1cc(=O)n2c(-c3ccc(OC)cc3)csc2n1 | -2.63% |
| Cc1ccc(-c2ccc(/C=N/c3ncn[nH]3)o2)cc1Cl | 1.81% |
| COc1ccc(C2C(C#N)=C(SC)NC3=C2C(=O)CC(C)(C)C3)cc1 (stereo not given) | -6.47% |
| CCCCCNC(=O)C(C#N)c1nc2ccccc2nc1N1CC(C)OC(C)C1 (stereo not given) | -18.2% |
| Cn1c(=O)[nH]c2cc(Cl)cnc21 | 7.54% |
| O=c1cc(-c2ccco2)nc(-c2cccs2)o1 | 6.68% |
| CCOC(=O)c1[nH]c2ccc(F)cc2c1N=C(C)N(CC)CC | 4.09% |
| CCOC(=O)c1c(C)[nH]c(/C(C)=N/O)c1C | -4.81% |
| CSc1nc2[nH]c3c(c2c2nnnn12)CCCC3 | -20.6% |
| CCOC(=O)C1=C(C)NC(C)=C(C(=O)OC)[C@@H]1c1cccc(Cl)c1Cl | -13.1% |
| Cc1cccc(NC(=O)c2cc(N3CCOCC3)nc3ccccc23)c1 | -7.76% |
| CCOC(=O)C1=Nc2ccccc2C1=[N+]=[N-] | -19% |
| CN1C[C@@H](C(=O)N[C@]2(C)O[C@]3(O)[C@H]4CCCN4C(=O)[C@H](Cc4ccccc4)N3C2=O)C[C@H]2c3cccc4[nH]cc(c34)C[C@@H]21 | -19.9% [at 38 µM] |
| CCCCc1cc(=O)oc2c(CN(C)C)c(O)c(Cl)cc12 | -6.67% |
| NC(=O)/C(=C\c1ccncc1)c1cccc2ccccc12 | -11.2% [at 7.69 µM] |
| CC(C)Cn1nc(NC(=O)C(C)(C)C)c2cc3ccccc3nc21 | -20.3% |
| CC(C)CSc1nc(N2CCOCC2)c2c(c1C#N)CC(C)(C)SC2 | -7.32% |

| Compound | activity change, negative = inhibition |
| --- | --- |
| COC(=O)CSc1nc(-c2cccs2)ccc1C#N | -2.59% |
| Nc1nnnn1/N=C/c1ccco1 | 2.89% |
| O=C(NC1CCCCC1)N1CCSC1=Nc1ccccc1 | 4.48% |
| CCOC(=O)C1=C(C)NC(C)=C(C(=O)OC)[C@H]1c1cccc(Cl)c1Cl | -9.86% [at 38 µM] |
| C[C@H](CCC(=O)O)[C@H]1CC[C@@H]2[C@H]3CC[C@H]4C[C@@H](O)CC[C@@]4(C)[C@H]3CC[C@]21C | 13.9% |
| Cc1cc(C(C)(C)CC(C)(C)C)ccc1OCCOCC[N+](C)(C)Cc1ccccc1 | 18.1% |
| CC[C@H](c1ccccc1)c1cc(C(C)(C)C)cc(C(C)(C)C)c1O | 7.36% [at 7.69 µM] |
| Cn1c(=O)c2c3c(sc2n2c(SCc4ccccc4)nnc12)CCCC3 | -6.83% |
| CC(=O)N/C(=N/c1nc(C)cc(C)n1)Nc1ccc(NC(C)=O)cc1 | -2.08% |
| Cc1cccc(N(Cc2cc3ccccc3[nH]c2=O)C(=O)c2ccco2)c1C | -19.9% |
| CC(C)Cc1nc(N2CCCCC2)c(C#N)c2c1CCC2 | 28.8% |
| Cc1nnc(C)n1/N=C/c1cc(Br)cc(Br)c1O | -5.92% |
| O[Si@](CCCN1CCCCC1)(c1ccc(F)cc1)C1CCCCC1 | 11.3% [at 38 µM] |
| C[N+](C)(C)[C@@H](C1=CCCC1=O)c1ccccc1 | 3.55% [at 7.69 µM] |
| O=C(Nc1nnc(SCc2ccccc2F)s1)c1ccco1 | -5.32% |
| COC(=O)c1ccc(Oc2nc3ccccc3n3c(C)nnc23)cc1 | 13% |
| CC(C)(C#N)C(C)(C)c1nn[nH]n1 | 6.02% |
| CCCCCCCCN[C@@H](C)[C@H](O)c1ccc(SC(C)C)cc1 | 0.133% |
| Oc1c(C=Nc2cccnc2)sc2ccccc12 | 8.1% |
| CC(=O)O[C@@H]1[C@H]([N+]2(C)CCCCC2)C[C@@H]2[C@@H]3CC[C@@H]4C[C@@H](OC(C)=O)[C@H]([N+]5(C)CCCCC5)C[C@@]4(C)[C@H]3CC[C@]21C | 13.6% [at 38 µM] |
